# The campaign covered roughly 2,000 compounds. About 100 (5%) were called active. Cut-off read from the data, not from the text of the source: active = z-score above about 2; inactive = the rest. The sample as a whole holds a higher share of actives than the screen did.
# Assay: supercomplex reporter luminescence per Hoechst cell count – Hoechst nuclei count (AID 1645838);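 note: control cybrid cells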;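 for z-score: higher means more mitochondrial supercomplex formation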
# Details: Cells, luminescence/Hoechst cell count ratio; for z-score: stronger effect = higher value; for cell count: measured here: cell number, Hoechst nuclei count
# [1] = library stock concentration (final well concentration not given) 46 uM
# [2] = library stock concentration (final well concentration not given) 278 uM
# [3] = library stock concentration (final well concentration not given) 1.67 mM
# [4] = library stock concentration (final well concentration not given) 10 mM
# [5] = library stock concentration (final well concentration not given) 80 uM
# [6] = library stock concentration (final well concentration not given) 400 uM
# [7] = library stock concentration (final well concentration not given) 2 mM
compound,measurement,setting,value
Cc1ccc(C(=O)Nc2ccc(Oc3cc4cnn(C)c4cc3-c3cn[nH]c3)c(F)c2)c(=O)n1-c1ccc(F)cc1,z-score,[1],-0.888 (inactive)
same,z-score,[2],-0.95 (inactive)
same,z-score,[3],-1.73 (inactive)
same,z-score,[4],-2.48 (inactive)
same,cell count,[1],7640
same,cell count,[2],6950
same,cell count,[3],7070
same,cell count,[4],6390
CC/C=C\C/C=C\C/C=C\C/C=C\C/C=C\CCCC(=O)O[C@H](COCCCCCCCCCCCCCCCC)COP(=O)([O-])OCC[N+](C)(C)C,z-score,,-1.23 (inactive)
same,cell count,,5300
CCCCC[C@H](O)/C=C/[C@@H]1[C@@H](C/C=C\CCCC(=O)NC(CO)CO)[C@@H](O)C[C@H]1O,z-score,,-0.166 (inactive)
same,cell count,,5460
Cn1cc(CNCC2CCN(c3ncc(C(=O)NO)cn3)CC2)c2ccccc21,outcome,library stock 400 µM,inactive; censored for cell count
same,outcome,library stock 2 mM,inactive; censored for cell count
same,outcome,library stock 10 mM,inactive; censored for cell count
same,z-score,[5],10.5 (active)
same,cell count,[5],1710
COc1cc(C(=O)NS(=O)(=O)c2ccccc2C)ccc1Cc1cn(C)c2ccc(NC(=O)OC3CCCC3)cc12,z-score,,-0.169 (inactive)
same,z-score,[5],-0.186 (inactive)
same,z-score,[6],0.251 (inactive)
same,z-score,[7],-0.394 (inactive)
same,z-score,[4],0.0319 (inactive)
same,cell count,,4650
same,cell count,[5],5870
same,cell count,[6],5520
same,cell count,[7],5910
same,cell count,[4],4990
CN1CCc2c(c3ccccc3n2Cc2ccc(C(=O)NO)cc2)C1,z-score,[1],-0.165 (inactive)
same,z-score,[2],-0.118 (inactive)
same,z-score,[3],-0.0772 (inactive)
same,z-score,[4],0.0302 (inactive)
same,cell count,[1],5170
same,cell count,[2],5040
same,cell count,[3],4790
same,cell count,[4],4770
Nc1nc(OC(c2ccc(-c3cccc(F)c3)cc2)C(F)(F)F)cc(-c2ccc(CC(N)C(=O)O)cc2)n1 (stereo not given),z-score,[5],-0.00893 (inactive)
same,z-score,[6],-0.406 (inactive)
same,z-score,[7],-0.0477 (inactive)
same,z-score,[4],-0.333 (inactive)
same,cell count,[5],4780
same,cell count,[6],5340
same,cell count,[7],4660
same,cell count,[4],4880
CCCCCC(=O)CC[C@H]1C(=O)C[C@H](O)[C@@H]1C/C=C\CCCC(=O)O,z-score,,0.618 (inactive)
same,cell count,,5420
COc1cc(NS(C)(=O)=O)ccc1Nc1c2ccccc2nc2ccccc12,outcome,library stock 2 mM,inactive; censored for cell count
same,outcome,library stock 10 mM,inactive; censored for cell count
same,z-score,[5],0.627 (inactive)
same,z-score,[6],2.51 (active)
same,cell count,[5],4290
same,cell count,[6],2280
CS(=O)(=O)Nc1ccc([N+](=O)[O-])cc1Oc1ccccc1,z-score,,1.64 (inactive)
same,cell count,,4310
CN1CCN(c2ccc(Nc3c4ccccc4nc4ccccc34)cc2)CC1,outcome,library stock 2 mM,inactive; censored for cell count
same,outcome,library stock 10 mM,inactive; censored for cell count
same,z-score,[1],0.226 (inactive)
same,z-score,[5],-0.0401 (inactive)
same,z-score,[2],0.109 (inactive)
same,z-score,[6],1.07 (inactive)
same,z-score,[3],0.208 (inactive)
same,cell count,[1],6220
same,cell count,[5],5080
same,cell count,[2],5990
same,cell count,[6],4020
same,cell count,[3],6120
